PubChem BioAssay (EPA / NIEHS)
Records with an inconclusive call do not appear. The source made the active and inactive calls. Rule for the calls: active = hit-call score of the fitted dose curve at least 0.9, where 1 is the maximum; inconclusive = response in the unintended direction; inactive = score below 0.9.

Columns and labels:
[1] = biological target: Retinoic acid receptor alpha (Homo sapiens) (UniProt P10276); assay: ATG_RARa_TRANS: Attagene TRANS-FACTORIAL HepG2 Assay for human Retinoic Acid Receptor alpha (RARa) (AID 2283005)
In short: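 HepG2 transiently transfected with multiplex GAL4-UAS reporter units including a human RARa–GAL4 chimera; 24 h compound exposure. Reporter mRNA quantified by RT-PCR, 6-FAM labeling and capillary electrophoresis; gain of signal versus DMSO.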

[2] = biological target: Peroxisome proliferator-activated receptor gamma (Homo sapiens) (UniProt P37231); assay: ATG_PPARg_TRANS: Attagene TRANS-FACTORIAL HepG2 Assay for human Peroxisome Proliferator-activated Receptor-gamma (PPARg) (AID 2283007)
In short: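 Transient transfection of HepG2 with GAL4-UAS-driven reporter units; chemical dosing 24 h; total RNA → oligo(dT) RT → PCR with reporter primers → 6-FAM primer extension → HpaI digest 2 h 37 C → capillary electrophoresis. Positive direction vs DMSO.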

[3] = biological target: Nuclear receptor subfamily 1 group I member 2 (Homo sapiens) (UniProt O75469); assay: ATG_PXR_TRANS: Attagene TRANS-FACTORIAL HepG2 Assay for human Pregnane X Receptor (PXR) (AID 2283008)
In short: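 Transactivation by exogenous PXR–GAL4 fusion measured as reporter transcript induction after 24 h compound treatment of transfected human HepG2 cells. Read-out via RT-PCR and capillary electrophoresis of labelled fragments, fitted upward relative to DMSO.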

[4] = biological target: human RAR-related Orphan Receptor beta (RORb), RORB (gene 6096) (UniProt Q92753); assay: ATG_RORb_TRANS: Attagene TRANS-FACTORIAL HepG2 Assay for human RAR-related Orphan Receptor beta (RORb) (AID 2283010)
In short: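 Multiplexed transcription-factor reporter assay: HepG2 cells transiently carrying NR-Gal4/GAL4-UAS constructs, 24 h treatment, mRNA quantified by RT-PCR plus capillary electrophoresis fluorescence; activity scored as induction over DMSO.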

[5] = biological target: human RAR-related Orphan Receptor gamma (RORg), RORC (gene 6097) (UniProt P51449); assay: ATG_RORg_TRANS: Attagene TRANS-FACTORIAL HepG2 Assay for human RAR-related Orphan Receptor gamma (RORg) (AID 2283011)
In short: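 Chimeric RORg-Gal4 transactivation in transfected HepG2; 24 h exposure; RT-PCR/capillary electrophoresis readout of reporter mRNA, DMSO baseline.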

[6] = biological target: human Retinoic Acid Receptor gamma (RARg), RARG (gene 5916) (UniProt P13631); assay: ATG_RARg_TRANS: Attagene TRANS-FACTORIAL HepG2 Assay for human Retinoic Acid Receptor gamma (RARg) (AID 2283009)
In short: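 Gain-of-signal relative to DMSO is reported from fluorescent capillary electrophoresis of RT-PCR reporter products. These came from HepG2 cells expressing transfected RARg-GAL4 chimeras with UAS reporters, harvested 24 h after dosing.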

[7] = biological target: Retinoic acid receptor RXR-alpha (Homo sapiens) (UniProt P19793); assay: ATG_RXRa_TRANS: Attagene TRANS-FACTORIAL HepG2 Assay for human Retinoid X Receptor alpha (RXRa) (AID 2283012)
In short: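 Chimeric NR-GAL4 trans-activation in HepG2, 24 h treatment; reporter transcripts quantified by fluorescence on capillary electrophoresis, analysed for upward change from DMSO.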

Measured: AC50

Chain of human Retinoic Acid Receptor gamma (RARg), RARG (gene 5916) (P13631 whole entry, looked up, the tested form may be a part): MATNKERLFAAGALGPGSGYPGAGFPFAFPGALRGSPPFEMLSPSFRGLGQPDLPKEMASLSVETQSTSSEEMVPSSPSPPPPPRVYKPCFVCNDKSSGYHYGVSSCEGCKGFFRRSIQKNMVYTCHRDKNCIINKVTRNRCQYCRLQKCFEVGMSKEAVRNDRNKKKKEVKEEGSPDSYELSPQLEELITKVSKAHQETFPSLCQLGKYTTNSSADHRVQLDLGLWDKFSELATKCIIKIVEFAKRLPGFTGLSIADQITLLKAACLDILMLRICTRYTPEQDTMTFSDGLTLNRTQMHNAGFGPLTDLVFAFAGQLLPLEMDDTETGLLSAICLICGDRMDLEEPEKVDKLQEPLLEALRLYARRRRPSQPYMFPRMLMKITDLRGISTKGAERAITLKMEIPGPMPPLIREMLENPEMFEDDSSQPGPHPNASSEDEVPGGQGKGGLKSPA
Chain of Retinoic acid receptor alpha (Homo sapiens) (P10276 whole entry, looked up, the tested form may be a part): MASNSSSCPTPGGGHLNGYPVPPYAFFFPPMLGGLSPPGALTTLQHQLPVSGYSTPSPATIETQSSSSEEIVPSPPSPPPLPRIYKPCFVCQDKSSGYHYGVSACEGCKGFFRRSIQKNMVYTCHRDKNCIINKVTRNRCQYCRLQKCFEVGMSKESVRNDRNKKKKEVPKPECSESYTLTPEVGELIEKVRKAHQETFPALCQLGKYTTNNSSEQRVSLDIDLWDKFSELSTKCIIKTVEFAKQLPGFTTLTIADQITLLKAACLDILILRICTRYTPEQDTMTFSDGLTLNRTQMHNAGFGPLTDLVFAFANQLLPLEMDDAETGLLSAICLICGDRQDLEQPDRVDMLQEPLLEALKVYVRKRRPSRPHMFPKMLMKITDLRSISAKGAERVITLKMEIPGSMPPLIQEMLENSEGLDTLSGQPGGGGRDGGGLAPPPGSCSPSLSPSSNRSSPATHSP
Chain of human RAR-related Orphan Receptor beta (RORb), RORB (gene 6096) (Q92753 whole entry, looked up, the tested form may be a part): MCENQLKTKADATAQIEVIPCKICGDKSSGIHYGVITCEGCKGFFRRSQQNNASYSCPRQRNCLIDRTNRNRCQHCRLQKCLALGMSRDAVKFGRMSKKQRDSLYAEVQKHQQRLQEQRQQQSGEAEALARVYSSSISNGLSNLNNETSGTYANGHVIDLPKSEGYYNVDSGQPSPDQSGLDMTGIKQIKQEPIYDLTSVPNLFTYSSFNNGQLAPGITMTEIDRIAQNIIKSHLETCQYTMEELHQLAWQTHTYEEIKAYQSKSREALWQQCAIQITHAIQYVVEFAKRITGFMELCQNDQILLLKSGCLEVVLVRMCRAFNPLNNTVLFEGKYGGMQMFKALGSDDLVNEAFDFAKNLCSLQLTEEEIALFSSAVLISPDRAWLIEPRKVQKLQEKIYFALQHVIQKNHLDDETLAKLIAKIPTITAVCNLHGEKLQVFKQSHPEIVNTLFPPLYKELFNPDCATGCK
Chain of human RAR-related Orphan Receptor gamma (RORg), RORC (gene 6097) (P51449 whole entry, looked up, the tested form may be a part): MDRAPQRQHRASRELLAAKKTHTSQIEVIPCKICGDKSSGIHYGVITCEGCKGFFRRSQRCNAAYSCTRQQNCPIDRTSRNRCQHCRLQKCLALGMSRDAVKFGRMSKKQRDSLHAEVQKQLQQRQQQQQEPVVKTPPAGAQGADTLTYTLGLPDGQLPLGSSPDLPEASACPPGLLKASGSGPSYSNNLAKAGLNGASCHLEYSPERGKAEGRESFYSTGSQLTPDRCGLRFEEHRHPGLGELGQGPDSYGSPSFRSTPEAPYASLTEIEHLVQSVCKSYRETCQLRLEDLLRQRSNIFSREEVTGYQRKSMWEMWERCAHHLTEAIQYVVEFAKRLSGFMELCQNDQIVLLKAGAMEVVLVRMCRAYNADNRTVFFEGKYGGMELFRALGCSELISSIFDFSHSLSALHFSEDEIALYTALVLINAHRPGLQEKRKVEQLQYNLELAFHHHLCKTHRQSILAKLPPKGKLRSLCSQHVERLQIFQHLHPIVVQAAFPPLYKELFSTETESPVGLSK
Chain of Peroxisome proliferator-activated receptor gamma (Homo sapiens) (P37231 whole entry, looked up, the tested form may be a part): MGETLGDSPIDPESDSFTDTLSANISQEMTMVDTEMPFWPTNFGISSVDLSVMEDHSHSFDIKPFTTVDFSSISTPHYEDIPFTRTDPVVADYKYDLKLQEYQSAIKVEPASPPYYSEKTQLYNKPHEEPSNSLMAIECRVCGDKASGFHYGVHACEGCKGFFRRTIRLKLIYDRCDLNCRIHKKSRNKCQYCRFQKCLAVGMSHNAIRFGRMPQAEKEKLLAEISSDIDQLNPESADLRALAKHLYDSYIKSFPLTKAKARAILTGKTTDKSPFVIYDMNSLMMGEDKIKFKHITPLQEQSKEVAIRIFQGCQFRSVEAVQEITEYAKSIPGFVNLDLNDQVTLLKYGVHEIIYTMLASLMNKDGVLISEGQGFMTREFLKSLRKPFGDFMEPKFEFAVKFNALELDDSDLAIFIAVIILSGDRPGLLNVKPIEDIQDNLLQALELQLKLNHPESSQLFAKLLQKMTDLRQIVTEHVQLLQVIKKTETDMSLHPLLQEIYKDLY
Chain of Retinoic acid receptor RXR-alpha (Homo sapiens) (P19793 whole entry, looked up, the tested form may be a part): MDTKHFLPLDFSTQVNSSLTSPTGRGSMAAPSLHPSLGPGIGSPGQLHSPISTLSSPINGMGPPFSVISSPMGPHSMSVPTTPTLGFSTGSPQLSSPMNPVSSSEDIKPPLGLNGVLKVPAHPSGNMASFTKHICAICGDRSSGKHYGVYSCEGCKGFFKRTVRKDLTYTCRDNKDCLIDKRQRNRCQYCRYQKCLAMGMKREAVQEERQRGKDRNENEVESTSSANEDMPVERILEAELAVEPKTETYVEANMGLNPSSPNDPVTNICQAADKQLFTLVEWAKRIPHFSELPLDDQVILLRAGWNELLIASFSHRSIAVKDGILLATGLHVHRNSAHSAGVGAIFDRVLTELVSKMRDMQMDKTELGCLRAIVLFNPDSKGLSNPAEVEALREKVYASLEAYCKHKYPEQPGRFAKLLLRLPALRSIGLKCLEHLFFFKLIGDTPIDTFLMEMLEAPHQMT
Chain of Nuclear receptor subfamily 1 group I member 2 (Homo sapiens) (O75469 whole entry, looked up, the tested form may be a part): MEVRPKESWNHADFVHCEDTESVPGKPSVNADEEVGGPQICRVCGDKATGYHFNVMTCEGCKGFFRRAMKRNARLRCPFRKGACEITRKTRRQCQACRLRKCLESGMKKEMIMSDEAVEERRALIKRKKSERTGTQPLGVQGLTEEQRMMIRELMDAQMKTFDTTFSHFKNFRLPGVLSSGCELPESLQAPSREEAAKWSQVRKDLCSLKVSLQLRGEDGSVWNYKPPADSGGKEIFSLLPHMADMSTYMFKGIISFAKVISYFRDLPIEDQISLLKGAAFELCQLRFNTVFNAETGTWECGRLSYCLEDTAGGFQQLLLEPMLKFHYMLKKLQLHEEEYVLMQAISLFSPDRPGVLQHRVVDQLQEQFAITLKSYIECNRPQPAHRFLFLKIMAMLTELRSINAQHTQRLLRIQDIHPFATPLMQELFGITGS

O=P(O)(O)Oc1ccccc1
inactive: [1]

Cc1ccc([N+](=O)[O-])cc1S(=O)(=O)O
inactive: [2] | [3] | [4] | [5]

CC(C)CC(O)Cc1ccccc1 (centres undefined)
inactive: [1] | [2] | [3] | [6]

C[Si](C)(CCCN)O[Si](C)(C)CCCN
inactive: [2] | [3] | [6] | [5] | [7]

CCCCC(CC)CCC(CC(C)C)OS(=O)(=O)O (centres undefined)
active: [2] 36.6 µM | [3] 5.35 µM
inactive: [4]

CC(C)(C)c1ccc(N)cc1
inactive: [2] | [3] | [4] | [5] | [7]

CCCCCCCCCCOC(C)=O
inactive: [2] | [3] | [4] | [5] | [7]

CC(C)c1ccc(C#N)cc1
inactive: [1] | [3] | [4] | [7]

CC(=O)OCc1ccco1
inactive: [2] | [3] | [4] | [5]

C=CC(=O)NC(C)(C)CS(=O)(=O)O
inactive: [1] | [2] | [4] | [5]

FC(F)(F)C(=NOCC1OCCO1)c1ccc(Cl)cc1
inactive: [2] | [3] | [4] | [7]

CC1=Nc2ccc3ccccc3c2C1(C)C
active: [2] 40.5 µM | [3] 2.65 µM
inactive: [6] | [7]

CC(C)=CC1CC(C)CCO1 (centres undefined)
inactive: [1] | [7]

O=C(O)c1cc2ccccc2nc1C(=O)O
inactive: [2] | [3]

COc1cc(NC(=O)CC(C)=O)c(OC)cc1Cl
inactive: [2] | [3] | [6] | [4] | [7]

COC(=O)c1ccc2cc(C(=O)OC)ccc2c1
active: [2] 26.3 µM
inactive: [3] | [6] | [4] | [7]

c1cc(N(CC2CO2)CC2CO2)ccc1OCC1CO1 (centres undefined)
inactive: [2] | [3] | [6]

NC(=O)NNC(N)=O
inactive: [1] | [3] | [6] | [5] | [7]

O=C(O)c1cc(Cl)cc([N+](=O)[O-])c1Cl
inactive: [2] | [3] | [7]

CC(=O)NS(=O)(=O)c1ccc(N)cc1
inactive: [6] | [5] | [7]

NNC(=O)c1cccc(C(=O)NN)c1
inactive: [3] | [6]

[Cl][Bi]([Cl])([c]1ccccc1)([c]1ccccc1)[c]1ccccc1
active: [2] 1.17 µM | [7] 5.6 µM
